In the library only some 9.2% were active in any assay of this set; here they are far more common.
ELG1 repair inh – blocks ELG1-dependent DNA repair in HEK293T cells. HEK293T ELG1-luciferase reporter, luminescence, 16 h; DNA damage induced by 5-fluorouridine. Potency, µM (series often up to 46.1 µM), actives largely listed as inhibitors. hit rate 2.3% among 330,000; note: nearly all actives have a fitted effect of over 55% in size
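HEK293T cells expressing luciferase-tagged ELG1 (2,000/well) received 5-Fluorouridine plus compound or DMSO for 16 hr at 37 °C. Luciferase was read by ONE-Glo luminescence after 30 min at room temperature.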
Rab9 promoter act – Rab9 promoter activation | Huh7 Rab9 promoter-luciferase reporter, luminescence, 24 h | Potency, µM (top dose mostly 9.22 µM), usual class: activators | hit rate 2.8% among 320,000; note: nearly all actives have a fitted effect of over 60% in size
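Huh7 reporter line, Rab9 promoter upstream of luciferase. Compound exposure 24 h at 37 °C in reduced-serum medium with 10% FBS. Read-out: luminescence.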
FLuc modulator – firefly luciferase modulation, counter-screen for miR-21 project; purified FLuc, Km substrates, luminescence inhibition; P08659; hit rate 6.9% among 360,000; Potency, µM (highest dose often 57.5 µM), hits mostly inhibitors; note: nearly all actives have a fitted effect of over 55% in size
Target sequence (P08659 whole entry, looked up): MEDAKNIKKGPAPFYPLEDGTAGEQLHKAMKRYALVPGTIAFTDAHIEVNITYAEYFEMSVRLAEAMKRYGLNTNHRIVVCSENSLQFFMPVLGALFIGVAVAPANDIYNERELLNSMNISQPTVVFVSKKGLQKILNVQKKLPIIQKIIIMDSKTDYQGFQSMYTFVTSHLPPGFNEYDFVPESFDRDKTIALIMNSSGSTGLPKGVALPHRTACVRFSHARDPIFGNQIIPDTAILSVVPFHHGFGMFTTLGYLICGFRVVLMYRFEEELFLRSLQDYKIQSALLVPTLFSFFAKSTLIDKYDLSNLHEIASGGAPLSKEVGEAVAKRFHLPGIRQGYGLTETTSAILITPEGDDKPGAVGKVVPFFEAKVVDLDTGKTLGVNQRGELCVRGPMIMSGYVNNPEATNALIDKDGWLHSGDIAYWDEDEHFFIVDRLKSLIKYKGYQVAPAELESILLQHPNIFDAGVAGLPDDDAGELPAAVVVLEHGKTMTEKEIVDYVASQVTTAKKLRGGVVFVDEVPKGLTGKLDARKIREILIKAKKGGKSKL
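Biochemical qHTS of compounds, final roughly 60 µM downward over six points, against 10 nM purified firefly luciferase using Km concentrations of substrates (10 uM D-luciferin, 10 uM ATP) in Tris acetate pH 7.5 buffer; luminescence output.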
SMN2 splice up – SMN2 splice variant enhancement; HEK293 SMN2-luciferase splicing reporter, luminescence, 30-36 h; Potency, µM (top dose mostly 46.1 µM), usual class: activators; hit rate 2.8% among 210,000; AID 1458; note: nearly all actives have a fitted effect of over 55% in size
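HEK293 cells carry an SMN2 minigene-luciferase reporter in which exon 7 inclusion puts luciferase in frame. Cells were seeded at 2000 cells/well, attached for 10-12 hours, then exposed to compounds for 30-36 hours at 37C before ONE-Glo luminescence.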
NPC1 prom act – activates the NPC1 promoter; Potency, µM (titrated, usually from 9.22 µM), hits mostly activators; hit rate 2.4% among 320,000; Huh7 NPC1 promoter luciferase reporter, 24 h; note: nearly all actives have a fitted effect of over 60% in size
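Stably transfected Huh7 (NPC1 promoter→luciferase), 1500 cells/well in Opti-MEM + 10% FBS, 2 h settle, then compound 24 h at 37 °C. Luminescence after 10 min with Amplite reagent.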
ELG1 genotoxic – inducers of genotoxicity in HEK293T ELG1-luciferase cells. HEK293T ELG1-luciferase reporter, luminescence, 16 h. Potency, µM (series often up to 46 µM), hits mostly activators. hit rate 1.3% among 330,000. AID 504466; note: nearly all actives have a fitted effect of over 60% in size
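HEK293T cells expressing luciferase-tagged ELG1 were exposed to compound or DMSO vehicle for 16 hr at 37 °C and 5% CO2. Luciferase activity was then measured with ONE-Glo after 30 min at room temperature.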
Of the large screens only hits and unclear results are named; the others gave an inactive call. Calls come from the whole dose curve; as a rule, active = well fitted curve in the direction sought with a large enough effect; inconclusive = small, poorly fitted or top-dose-only effect, or another doubt; inactive = no such curve, though single readings can be large; an effect the other way counts as inactive or inconclusive.

COc1ccc2nc(NC(=O)Nc3cccc4ccccc34)sc2c1	ELG1 repair inh inconclusive, Rab9 promoter act inconclusive, FLuc modulator inconclusive, SMN2 splice up inconclusive
CCCC(=O)Nc1nc2ccc3nc(C)sc3c2s1	Rab9 promoter act inconclusive, FLuc modulator inconclusive, SMN2 splice up inconclusive, ELG1 genotoxic inconclusive
CCn1nc(NS(=O)(=O)c2ccc(NC(C)=O)cc2)c2cc3cc(C)ccc3nc21	ELG1 repair inh inconclusive, FLuc modulator 11µM (no result: SMN2 splice up)
CCn1c(/C=N/Nc2ccc(C(=O)O)cc2)nc2ccccc21	FLuc modulator 10.7µM
Clc1ccc(C2=NNC(=NCc3ccc4c(c3)OCO4)SC2)cc1	ELG1 repair inh inconclusive, FLuc modulator 19µM (no result: SMN2 splice up)
CSc1ccc(/C=N/n2c(C3CCCCC3)n[nH]c2=S)cc1	ELG1 repair inh inconclusive (no result: SMN2 splice up)
Cc1cc(C2=NNC(=Nc3ccc(S(=O)(=O)N4CCOCC4)cc3)SC2)c(C)n1C	none (no result: SMN2 splice up)
CCC/C(C#Cc1ccsc1)=C1/c2ccccc2C(=O)N1c1ccccc1	ELG1 repair inh inconclusive (no result: Rab9 promoter act, FLuc modulator, SMN2 splice up, NPC1 prom act)
COc1cc(C(=O)Nc2nnc(S(=O)(=O)N(C)c3ccccc3)s2)cc(OC)c1OC	none (no result: ELG1 repair inh, Rab9 promoter act, SMN2 splice up, NPC1 prom act, ELG1 genotoxic)
COc1cccc(F)c1C(C[N+](=O)[O-])c1c(N)n(C)c(=O)n(C)c1=O (stereo not given)	ELG1 repair inh 18µM (no result: SMN2 splice up)
O=C(COC(=O)c1ccc(O)cc1)c1ccc2c(c1)OCCO2	ELG1 repair inh inconclusive, Rab9 promoter act 3.98µM, FLuc modulator 1.2µM, NPC1 prom act 3.55µM, ELG1 genotoxic 5.17µM (no result: SMN2 splice up)
COc1cc(NC(=O)CN2CCN(Cc3ccc4c(c3)OCO4)CC2)cc(OC)c1	ELG1 repair inh 23.1µM
COc1ccc(-c2nc3ccccc3s2)cc1NC(=O)c1cccc([N+](=O)[O-])c1C	FLuc modulator 3.4µM, SMN2 splice up 11µM (no result: ELG1 repair inh, Rab9 promoter act, NPC1 prom act, ELG1 genotoxic)
CCOC(=O)c1ccccc1NC(=O)CN(c1ccccc1)S(=O)(=O)N(C)C	none
Cc1ccc2nc(N3C(=O)C(O)=C(C(=O)c4ccco4)C3c3cccs3)sc2c1 (stereo not given)	ELG1 repair inh inconclusive, FLuc modulator 17µM
CC(C(=O)Nc1ccc(C#N)cc1)N(C)CC(=O)N(C)c1c(N)n(Cc2ccccc2)c(=O)[nH]c1=O (stereo not given)	none (no result: Rab9 promoter act, FLuc modulator, SMN2 splice up, NPC1 prom act)
COc1ccc(/C=N/c2c(-c3ccco3)nc3ccccn23)cc1OC	ELG1 repair inh inconclusive, Rab9 promoter act inconclusive, FLuc modulator 0.43µM, NPC1 prom act inconclusive
FC(F)(F)c1ccc(C2=Nc3ccccc3NC(c3cccs3)=N2)cc1	none (no result: ELG1 repair inh, Rab9 promoter act, NPC1 prom act, ELG1 genotoxic)
N=C1C(c2nc(-c3ccc(F)cc3)cs2)=C(O)CN1Cc1ccc(Cl)cc1	ELG1 repair inh inconclusive
COc1ccc(C(=O)Nc2ccc3nc(N4CCOCC4)sc3c2)cc1OC	ELG1 repair inh inconclusive, FLuc modulator inconclusive (no result: SMN2 splice up)
CCOC(=O)c1c(C)[nH]c(N=Nc2ccccc2)c1C	ELG1 repair inh inconclusive, Rab9 promoter act inconclusive, FLuc modulator 12µM, NPC1 prom act inconclusive, ELG1 genotoxic 12µM
Cc1cccc(C)c1NC(=O)C1=C(O)c2sccc2N(C)S1(=O)=O	FLuc modulator inconclusive
O=C(Nc1ccccc1)Nc1cccc(-c2cn3cccnc3n2)c1	Rab9 promoter act inconclusive, FLuc modulator 9.5µM
COc1ccc(NC(=O)CN(C)C(=O)c2cc3c(s2)CCC(C)C3)cc1 (stereo not given)	FLuc modulator 15.1µM (no result: SMN2 splice up)
COc1ccc(NC(=O)c2ccc(-c3ccc([N+](=O)[O-])cc3)o2)cc1	none
N#Cc1cc([N+](=O)[O-])ccc1NC(=O)COC(=O)C1CC2CCCC(C1)C2=O (stereo not given)	ELG1 repair inh 9.2µM (no result: SMN2 splice up)
CC(=O)Oc1c(/C=C(\C#N)C(N)=O)[nH]c2ccccc12	ELG1 repair inh 20.6µM, FLuc modulator inconclusive
Cc1cc(C)nc(NC(=O)c2ccc(Br)s2)n1	none (no result: SMN2 splice up)
Cc1c(/C(O)=C2\C(=O)C(=O)N(CCN(C)C)C2c2ccco2)cnn1-c1ccccc1 (stereo not given)	ELG1 repair inh inconclusive, Rab9 promoter act inconclusive, FLuc modulator 26.9µM, NPC1 prom act inconclusive, ELG1 genotoxic 9.2µM
Cc1ccc(C2=NNC(c3cccc(F)c3)S2)cc1 (stereo not given)	ELG1 repair inh inconclusive, Rab9 promoter act 0.5µM, FLuc modulator 0.43µM, SMN2 splice up 1.6µM, NPC1 prom act 0.56µM
O=C(NNC(=O)c1ccc(Cl)cc1Cl)Nc1ccccc1	none
